We go through seven compounds from PubChem BioAssay (NCATS).

Assay [1] is described as follows: P-glycoprotein substrates identified in KB-8-5-11 adenocarcinoma cell line, qHTS therapeutic library screen (AID 1346987). Also: % is scaled to controls: 0 for no effect and ±100 for the full control effect; nearly all actives have a fitted effect of over 65% in size. The gist of the method:
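Compounds are pinned in dose-response onto KB-8-5-11 cells (500 cells/well, colchicine-free medium) and left 72 h at 37 degree C. CellTiter-Glo luminescence then yields AC50 values.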
(In qHTS, concentration-response curves come from the screen itself.)

Assay [2] can be described thus: Primary qHTS for inhibitors of nuclear receptor binding SET domain protein 2 (NSD2) in an isogenic RCH-ACV NSD2 p.E1099K mutant (9B) (AID 1645876). Also: % is scaled to controls: 0 for no effect and ±100 for the full control effect; nearly all actives have a fitted effect of over 70% in size.
Assay [3] addresses Catechol O-methyltransferase (Homo sapiens) (UniProt P21964). Nature of the assay: Confirmatory Screen for Target Class Profiling of Small Molecule Inhibitors of Methyltransferases (AID 1745852). As to activity change, negative = inhibition: % is scaled to controls: 0 for no effect and ±100 for the full control effect. Particulars: MTase-Glo luminescence, SAH detection, recombinant enzyme; measured here: COMT max response; stronger effect = lower value.
For assay [4], the target named is Guanidinoacetate N-methyltransferase (Homo sapiens) (UniProt Q14353). Described as above. Particulars: activity change, negative = inhibition: at 57.3 µM (top of the series) unless noted.
For assay [5], the target named is Nicotinamide N-methyltransferase (Homo sapiens) (UniProt P40261). The description is as above. The following applies: MTase-Glo luminescence, SAH detection, recombinant enzyme; measured here: NNMT max response; stronger effect = lower value.
Nicotinamide N-methyltransferase (Homo sapiens), sequence (P40261 whole entry, looked up): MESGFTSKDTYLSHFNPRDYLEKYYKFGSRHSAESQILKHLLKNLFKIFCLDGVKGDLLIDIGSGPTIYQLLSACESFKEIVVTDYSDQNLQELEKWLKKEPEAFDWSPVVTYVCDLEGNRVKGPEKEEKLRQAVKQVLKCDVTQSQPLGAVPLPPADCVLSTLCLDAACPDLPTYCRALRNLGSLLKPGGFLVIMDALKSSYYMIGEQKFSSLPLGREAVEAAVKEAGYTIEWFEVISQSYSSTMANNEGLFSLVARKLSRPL
In assay [6] the target is Phenylethanolamine N-methyltransferase (Homo sapiens) (UniProt P11086). The assay is described as above. Particulars: MTase-Glo luminescence, SAH detection, recombinant enzyme; measured here: PNMT max response; stronger effect = lower value.
Phenylethanolamine N-methyltransferase (Homo sapiens), sequence (P11086 whole entry, looked up): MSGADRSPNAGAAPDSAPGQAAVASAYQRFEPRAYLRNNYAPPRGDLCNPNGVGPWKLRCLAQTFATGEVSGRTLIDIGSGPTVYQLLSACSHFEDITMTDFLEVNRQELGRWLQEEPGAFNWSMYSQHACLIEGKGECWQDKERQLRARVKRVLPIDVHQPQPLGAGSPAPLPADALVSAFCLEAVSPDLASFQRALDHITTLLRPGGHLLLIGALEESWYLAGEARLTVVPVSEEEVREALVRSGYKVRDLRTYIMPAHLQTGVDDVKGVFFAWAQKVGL
For assay [7], the system named is CRL-7250. In words: Cytotoxic Profiling of Annotated Libraries Using Quantitative High-Throughput Screening (AID 1296008). Also: nearly all actives have a fitted effect of over 60% in size. As to max response: % is scaled to controls: 0 for no effect and ±100 for the full control effect. The following applies: Five cell lines viability, CellTiter-Glo ATP luminescence, 48-72 h; max response: stronger effect = lower value. An outline of the steps: (§1)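 Cytotoxicity was measured as CellTiter-Glo ATP luminescence, read after 10 min at room temperature. Compound treatment of the cells lasted 48 or 72 hr at 37 degrees Celsius in a qHTS format.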
(Cellular ATP, detected with luciferase, serves as a proxy for viable cell number.)

Assay [8] deals with KB-3-1. Described as above. Particulars: Five cell lines viability, CellTiter-Glo ATP luminescence, 48-72 h; max response: stronger effect = lower value. The gist of the method:
as §1

The subject of assay [9] is HACAT. Nature of the assay: qHTS assay to identify novel small-molecules to repurpose for Merkel cell carcinoma treatment (AID 1296009). Also: nearly all actives have a fitted effect of over 60% in size. The following applies: MCC and control cell lines, CellTiter-Glo viability, 72 h; at 44.8 µM (top of the series) unless noted. An outline of the steps:
(§2)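 Cell viability, measured as CellTiter-Glo luminescence, was normalized between DMSO and no-cell wells. The cells had been exposed to 8- or 11-point compound dilutions for 72 hr at 37 degree celsius.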

The test system of assay [10] is HeLa. In words: Primary qHTS to identify gynecologic anti-cancer compounds using libraries of approved drugs and bioactive compounds (AID 1345084). Also: % is scaled to controls: 0 for no effect and ±100 for the full control effect; nearly all actives have a fitted effect of over 55% in size. The following applies: Gynecologic cancer cell panel viability, ATPlite luminescence, 48 h; series mostly up to 57.5 µM. An outline of the steps:
(§3)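 Cells, 1,000 per well, were allowed to settle for 16 h at 37 C before compound addition. Five concentrations were tested for 48 h, and viability was read by ATPlite luminescence after 15 min at room temperature.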

The test system of assay [11] is SKOV3. The description is as above. Particulars: Gynecologic cancer cell panel viability, ATPlite luminescence, 48 h; series mostly up to 57.5 µM. The gist of the method: as §3
For assay [12], the target named is Cytochrome P450 2D6 (Homo sapiens) (UniProt P10635). Nature of the assay: Cytochrome P450 family 2 subfamily D member 6 (CYP2D6) small molecule antagonists: luciferase biochemical (cell-free) qHTS assay (AID 1645840; active = well fitted curve in the direction sought with a large enough effect in the repeat runs; an effect the other way counts as inactive or inconclusive; also: % is scaled to controls: 0 for no effect and ±100 for the full control effect; nearly all actives have a fitted effect of over 55% in size). The gist of the method: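 P450-Glo CYP2D6 system: proluciferin substrate converted by enzyme to luciferin, read by luminescence proportional to activity. Enzyme-substrate mix with compound 10 min at room temperature, then NADPH regeneration 1 h before detection reagent.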
Cytochrome P450 2D6 (Homo sapiens), sequence (P10635 whole entry, looked up): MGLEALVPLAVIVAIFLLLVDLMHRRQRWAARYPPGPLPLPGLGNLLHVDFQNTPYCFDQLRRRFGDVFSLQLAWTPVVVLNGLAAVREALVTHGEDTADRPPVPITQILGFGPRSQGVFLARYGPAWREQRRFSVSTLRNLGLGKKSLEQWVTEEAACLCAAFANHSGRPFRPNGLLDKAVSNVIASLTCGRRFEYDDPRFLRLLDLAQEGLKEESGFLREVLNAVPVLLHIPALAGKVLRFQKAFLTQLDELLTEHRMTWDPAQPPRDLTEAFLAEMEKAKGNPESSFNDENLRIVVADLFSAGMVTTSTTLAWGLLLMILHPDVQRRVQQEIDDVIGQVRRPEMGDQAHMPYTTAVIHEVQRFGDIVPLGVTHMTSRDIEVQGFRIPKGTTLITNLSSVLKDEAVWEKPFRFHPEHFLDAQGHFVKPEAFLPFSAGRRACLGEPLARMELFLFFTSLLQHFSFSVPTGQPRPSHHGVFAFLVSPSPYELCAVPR

Assay [13] deals with NIH3T3. Nature of the assay: qHTS assay to identify novel small-molecules to repurpose for Merkel cell carcinoma treatment (AID 1296009). Also: nearly all actives have a fitted effect of over 60% in size. The following applies: MCC and control cell lines, CellTiter-Glo viability, 72 h; at 44.8 µM (top of the series) unless noted. An outline of the steps: as §2
Assay [14] concerns Zika virus NS2B-NS3 protease (unlinked complex). Nature of the assay: Primary screen GU Rhodamine qHTS for Zika virus inhibitors: Unlinked NS2B-NS3 protease assay (AID 1347159). The gist of the method:
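In dose–response format, inhibition of unlinked protease (25 nM) was measured with 1.5 microM bis-peptide Rhodamine110 substrate. Aprotinin served as the intraplate control.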

Assay [15] deals with Cytochrome P450 2C9 (Homo sapiens) (UniProt P11712). In words: Cytochrome P450 family 2 subfamily C member 9 (CYP2C9) small molecule antagonists: luciferase biochemical (cell-free) qHTS assay (AID 1645842; active = well fitted curve in the direction sought with a large enough effect in the repeat runs; an effect the other way counts as inactive or inconclusive; also: nearly all actives have a fitted effect of over 55% in size; also: potency is read from the fitted curve at half-maximal effect; as to activity change, negative = inhibition: % is scaled to controls: 0 for no effect and ±100 for the full control effect). An outline of the steps:
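P450-Glo CYP2C9 system: proluciferin substrate with enzyme in mix containing 0.4% BSA, 10 min at room temperature, then NADPH regeneration solution added and incubated 1 h at 37C. Detection reagent stopped reaction; luminescence read after 20 min as RLU.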

A short description of assay [16]: Primary qHTS for inhibitors of nuclear receptor binding SET domain protein 2 (NSD2) in an RCH-ACV wild type WT cells (2C) (AID 1645877). Also: % is scaled to controls: 0 for no effect and ±100 for the full control effect; nearly all actives have a fitted effect of over 70% in size.
Assay [17] in a line: P-glycoprotein substrates identified in KB-3-1 adenocarcinoma cell line, qHTS therapeutic library screen (AID 1346986). Also: nearly all actives have a fitted effect of over 60% in size. The gist of the method: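 Viability read by CellTiter-Glo after 72 h compound exposure in dose-response of KB-3-1 and KB-8-5-11 (P-gp-high) cells. Hits needed AC50 < 10 uM, >50% maximum response and curve class -1.1 to -2.4. Cherry-picks retested ± tariquidar, including pcDNA/MDR-19 HEK-293 pair.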

Assay [18] relates to CRL-7250. In words: qHTS assay to identify novel small-molecules to repurpose for Merkel cell carcinoma treatment (AID 1296009). Also: nearly all actives have a fitted effect of over 60% in size. Particulars: MCC and control cell lines, CellTiter-Glo viability, 72 h; series mostly up to 92 µM. An outline of the steps:
as §2

Results filed as inconclusive are left out. Active and inactive are the calls of the source. Unless noted, calls follow the shape of the dose curve; as a rule, active = well fitted curve in the direction sought with a large enough effect; inconclusive = small, poorly fitted or top-dose-only effect, or another doubt; inactive = no such curve, though single readings can be large; an effect the other way counts as inactive or inconclusive.

Cytochrome P450 2C9 (Homo sapiens), sequence (P11712 whole entry, looked up): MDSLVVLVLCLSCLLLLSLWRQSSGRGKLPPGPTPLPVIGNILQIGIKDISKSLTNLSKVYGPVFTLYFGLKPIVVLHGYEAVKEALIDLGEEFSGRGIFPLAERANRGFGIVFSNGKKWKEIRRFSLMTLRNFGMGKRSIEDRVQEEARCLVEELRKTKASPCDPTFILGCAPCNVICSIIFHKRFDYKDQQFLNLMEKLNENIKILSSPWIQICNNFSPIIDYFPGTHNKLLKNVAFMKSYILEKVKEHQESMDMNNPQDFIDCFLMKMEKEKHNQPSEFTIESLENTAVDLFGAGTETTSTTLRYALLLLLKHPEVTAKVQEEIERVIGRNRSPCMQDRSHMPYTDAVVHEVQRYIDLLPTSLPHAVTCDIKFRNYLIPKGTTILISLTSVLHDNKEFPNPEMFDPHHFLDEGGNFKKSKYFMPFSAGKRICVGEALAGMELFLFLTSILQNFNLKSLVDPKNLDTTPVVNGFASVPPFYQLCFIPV
Catechol O-methyltransferase (Homo sapiens), sequence (P21964 whole entry, looked up): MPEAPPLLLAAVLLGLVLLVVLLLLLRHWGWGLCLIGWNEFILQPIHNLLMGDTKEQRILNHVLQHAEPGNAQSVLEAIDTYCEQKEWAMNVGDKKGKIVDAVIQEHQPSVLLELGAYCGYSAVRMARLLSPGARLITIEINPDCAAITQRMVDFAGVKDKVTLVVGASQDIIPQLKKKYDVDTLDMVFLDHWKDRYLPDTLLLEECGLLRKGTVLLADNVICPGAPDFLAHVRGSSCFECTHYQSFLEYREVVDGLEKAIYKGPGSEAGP

For the compound `CCC1CN2CCc3cc(OC)c(OC)cc3C2CC1CC1=NCCc2cc(O)c(OC)cc21` (configuration not stated), the Potency entry in [1], in assay [2], in [10] and in assay [11] was “inactive” each time. Also, the activity is -74.9% in assay [3], -6.53% in assay [5] and -6.3% in assay [6]. In addition, the activity change, negative = inhibition in assay [4] is -9.58% [at 29.8 µM]. Also, the max response in assay [7] was -0.358% (inactive); in assay [8] it was -7.09% (inactive). Further, in assay [9], the outcome was “inactive [at 17.4 µM]”.
As to `Cc1cccc(NC(=O)NC2N=C(c3ccccc3)c3ccccc3N(CC(=O)c3ccccc3C)C2=O)c1` (configuration not stated), the Potency entry in assay [1], in assay [12], in assay [10] and in assay [11] was “inactive” throughout. In addition, the max response was 0.833% (inactive) in assay [7] and 7.53% (inactive) in [8]. Moreover, the outcome in assay [9] and in [13] was “inactive” in each case.
Turning to `CC1(C)C(=O)N(c2ccc(C#N)c(C(F)(F)F)c2)C(=S)N1c1ccc(C(N)=O)c(F)c1`, the Potency result in assay [1], in [14], in assay [12], in assay [2], in assay [16] and in assay [10] was “inactive” throughout. In addition, the Potency entry in [11] was “inactive”. Besides, the Potency in assay [15] was 19 µM (active). Besides, the max response in [7] is 4.24% (inactive); in [8] it was -16.1% (inactive). Moreover, the outcome in [9] is “inactive”.
Regarding `CN1C(=O)[C@]23CC4C(C)(C)[C@@]5(C[C@@]41CN2CC[C@@]3(C)O)C(=O)Nc1c5ccc2c1OC=CC(C)(C)O2` (some centres not stated), the Potency entry in assay [1], in assay [2], in [16], in assay [10] and in assay [11] was “inactive” throughout. Besides, the max response in assay [7] is -5.32% (inactive); in assay [8], 1.88% (inactive).
As to `CC1CCCC(O)CCC/C=C/c2cc(O)cc(O)c2C(=O)O1` (configuration not stated), the Potency result in [17], in assay [1], in [10] and in assay [11] was “inactive” throughout. In addition, the max response in assay [7] is -5.57% (inactive). Further, the outcome in assay [8] is “inactive”.
Regarding `COC(=O)[C@@]1(C)C(=O)C=C[C@]2(C)c3c(O)cc(C(C)C)cc3[C@H](O)[C@@H](OC(C)=O)C12` (some centres not stated), the Potency entry in assay [1], in assay [14], in [18], in assay [10] and in assay [11] was “inactive” in each case. Also, the outcome in [7] is “inactive”. Further, the outcome in [9] is “inactive [at 17.4 µM]”.
As to `CN=C(NS(=O)(=O)c1ccc(Cl)cc1)N1C[C@H](c2ccccc2)C(c2ccc(Cl)cc2)=N1`, the Potency result in [14], in [12], in assay [15], in [18], in [10] and in assay [11] was “inactive” in each case. Besides, in [7], the outcome was “inactive”.
